Results on 36 molecules are retold here after PubChem BioAssay (NCATS).

Results filed as inconclusive are left out. Where a call stands in place of a potency, no number is given. Calls of active or inactive are those of the source. The call rests on the fitted dose curve.
Potency means the concentration at half of the fitted maximal effect.

The first assay is described as follows: Primary qHTS for inhibitors of MERS-S pseudo-typed particle cell entry (AID 1479149). Further: nearly all actives have a fitted effect of over 60% in size. The following applies: MERS-S pseudotyped particle entry, luciferase; series mostly up to 57.1 µM. In general terms: In qHTS, concentration-response curves come from the screen itself.
`CN1CCC[C@@H]1CCO[C@](C)(c1ccccc1)c1ccc(Cl)cc1`: the Potency is 4.47 µM (active). With `CN1CCN(CCCN2c3ccccc3Sc3ccc(C(F)(F)F)cc32)CC1`, the Potency is 28.2 µM (active). As for `O[C@@H](c1cc(C(F)(F)F)nc2c(C(F)(F)F)cccc12)[C@H]1CCCCN1`, the Potency entry is “inactive”. Still for that read-out and setting: with `CC(=O)Oc1ccccc1C(=O)Nc1ncc([N+](=O)[O-])s1` the figure was 5.62 µM (active); with `NC(=O)N/N=C/c1ccc([N+](=O)[O-])o1`, “inactive”. Still for that read-out and setting: in the case of `CNCC[C@H](Oc1cccc2ccccc12)c1cccs1` it was 25.1 µM (active). Take `CC(CCc1ccccc1)NC(C)C(O)c1ccc(O)cc1` (centres undefined): the Potency entry is “inactive”. As to `CC(=O)N(O)CCCCCNC(=O)CCC(=O)N(O)CCCCCNC(=O)CCC(=O)N(O)CCCCCN`, the Potency entry was “inactive”.

A further assay can be described thus: Primary qHTS for Vero E6 cytotoxicity: counterscreen for inhibitors of SARS-S pseudo-typed particle cell entry (AID 1479150). The conditions noted are these: cell viability; series mostly up to 57.1 µM.
As for `Fc1ccc([C@@H]2CCNC[C@H]2COc2ccc3c(c2)OCO3)cc1`, the Potency result was “inactive”. Still for that read-out and setting: with `O=C1c2cccc3c2[C@H](CCC3)CN1[C@@H]1CN2CCC1CC2` the entry was “inactive”; with `Cn1c(=O)c2c(ncn2CC(O)CO)n(C)c1=O` (centres undefined), “inactive”. Same read-out and setting: in the case of `CN1CCC[C@@H]1CCO[C@](C)(c1ccccc1)c1ccc(Cl)cc1` it was “inactive”; in that of `CCCN1C[C@H](CSC)C[C@@H]2c3cccc4[nH]cc(c34)C[C@H]21`, “inactive”; in that of `COc1ccc2nc(S(=O)Cc3ncc(C)c(OC)c3C)[nH]c2c1` (centres undefined), “inactive”. For the molecule `CN1CCN(CCCN2c3ccccc3Sc3ccc(C(F)(F)F)cc32)CC1`, the Potency result is “inactive”. Take `CO[C@@]12[C@H](COC(N)=O)C3=C(C(=O)C(C)=C(N)C3=O)N1C[C@@H]1N[C@@H]12`: the Potency result is “inactive”. On to `CC(=O)O[C@]1(C(C)=O)CC[C@H]2[C@@H]3C=C(C)C4=CC(=O)CC[C@]4(C)[C@H]3CC[C@@]21C`, for which the Potency entry was “inactive”. Still for that read-out and setting: in the case of `CC[C@@]1(O)C(=O)OCc2c1cc1n(c2=O)Cc2cc3c(CN(C)C)c(O)ccc3nc2-1` it was “inactive”; in that of `COc1ccc(OC)c(C(O)CNC(=O)CN)c1` (centres undefined), “inactive”; in that of `CCCC(CCC)C(=O)O`, “inactive”. Regarding `CC(=O)Oc1ccccc1C(=O)Nc1ncc([N+](=O)[O-])s1`, the Potency is 28.2 µM (active). In the case of `Cn1cnc([N+](=O)[O-])c1Sc1ncnc2nc[nH]c12`, the Potency result was “inactive”.

As for `Cc1nc2n(c(=O)c1CCN1CCC(c3noc4cc(F)ccc34)CC1)CCCC2`, the Potency result was “inactive”.

For the molecule `NC(=O)N/N=C/c1ccc([N+](=O)[O-])o1`, the Potency result was “inactive”.

As for `Nc1ncn([C@@H]2O[C@H](CO)[C@@H](O)[C@H]2O)c(=O)n1`, the Potency entry was “inactive”. Turning to `COc1cc2c(cc1OC)C(=O)C(CC1CCN(Cc3ccccc3)CC1)C2` (centres undefined), the Potency entry was “inactive”. For the molecule `CNCC[C@H](Oc1cccc2ccccc12)c1cccs1`, the Potency result was “inactive”. With `COC(=O)C1=C(C)NC(C)=C(C(=O)OCCN(C)Cc2ccccc2)C1c1cccc([N+](=O)[O-])c1` (centres undefined), the Potency result is “inactive”. On the same count and under the same terms, with `COc1ccccc1Oc1c(NS(=O)(=O)c2ccc(C(C)(C)C)cc2)nc(-c2ncccn2)nc1OCCO` the entry was “inactive”.

Take `CCC[C@H](N[C@@H](C)C(=O)N1[C@H](C(=O)O)C[C@@H]2CCCC[C@@H]21)C(=O)OCC`: the Potency entry was “inactive”. As for `CC[C@H](C)C(=O)O[C@H]1C[C@@H](C)C=C2C=C[C@H](C)[C@H](CC[C@@H]3C[C@@H](O)CC(=O)O3)[C@H]21`, the Potency is 14.1 µM (active). Still for that read-out and setting: with `CCCCNc1ccc(C(=O)OCCOCCOCCOCCOCCOCCOCCOCCOCCOC)cc1` the entry was “inactive”; with `CC(CCc1ccccc1)NC(C)C(O)c1ccc(O)cc1` (centres undefined), “inactive”; with `CC(=O)N(O)CCCCCNC(=O)CCC(=O)N(O)CCCCCNC(=O)CCC(=O)N(O)CCCCCN`, “inactive”.

In the case of `O=c1c(O)c(-c2ccc(O)c(O)c2)oc2cc(O)cc(O)c12`, the Potency entry was “inactive”. Regarding `Nc1[nH]c(=O)ncc1F`, the Potency entry is “inactive”. As to `CN1C(=O)CC(C)(c2ccccc2)C1=O` (centres undefined), the Potency result was “inactive”. With `CN1CCN(C2=Nc3ccccc3Oc3ccc(Cl)cc32)CC1`, the Potency result was “inactive”.

The next assay can be described thus: Confirmatory qHTS for activators (rescue) of SARS-CoV-2 Cytopathic Effect (CPE) (AID 1508606). Further: nearly all actives have a fitted effect of over 70% in size. The conditions noted are these: Vero E6 SARS-CoV-2 CPE rescue, viability luminescence; series mostly up to 20 µM.
For the molecule `CN1CCC[C@@H]1CCO[C@](C)(c1ccccc1)c1ccc(Cl)cc1`, the Potency is 10 µM (active). Same read-out and setting: in the case of `CC(=O)Oc1ccccc1C(=O)Nc1ncc([N+](=O)[O-])s1` it was 5.01 µM (active). For the molecule `CNCC[C@H](Oc1cccc2ccccc12)c1cccs1`, the Potency was 10 µM (active).

A further assay is described as follows: Cytotoxicity counterscreen for inhibitors of SARS-CoV-2 cell entry (AID 1645845). Further: nearly all actives have a fitted effect of over 50% in size. The following applies: cell viability (SARS-CoV-2 entry assay cells); series mostly up to 57.1 µM. A digest of the protocol:
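After a 15 min room-temperature ATPLite 1step step, luminescence reflected ATP remaining in HEK293-ACE2 cells exposed to compound for 1 h plus 48 h at 37 C, with percent activity set by cell and no-cell controls.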
Turning to `Fc1ccc([C@@H]2CCNC[C@H]2COc2ccc3c(c2)OCO3)cc1`, the Potency result was “inactive”. Regarding `O=C1c2cccc3c2[C@H](CCC3)CN1[C@@H]1CN2CCC1CC2`, the Potency entry was “inactive”. On the same count and under the same terms, with `N=C(N)c1ccc(OCCCCCOc2ccc(C(=N)N)cc2)cc1` the entry was “inactive”; with `Cn1c(=O)c2c(ncn2CC(O)CO)n(C)c1=O` (centres undefined), “inactive”; with `CCCN1C[C@H](CSC)C[C@@H]2c3cccc4[nH]cc(c34)C[C@H]21`, “inactive”. `COc1ccc2nc(S(=O)Cc3ncc(C)c(OC)c3C)[nH]c2c1` (centres undefined): the Potency result was “inactive”. On to `CO[C@@]12[C@H](COC(N)=O)C3=C(C(=O)C(C)=C(N)C3=O)N1C[C@@H]1N[C@@H]12`, for which the Potency entry is “inactive”. With `CC(=O)O[C@]1(C(C)=O)CC[C@H]2[C@@H]3C=C(C)C4=CC(=O)CC[C@]4(C)[C@H]3CC[C@@]21C`, the Potency result was “inactive”. Turning to `CC[C@@]1(O)C(=O)OCc2c1cc1n(c2=O)Cc2cc3c(CN(C)C)c(O)ccc3nc2-1`, the Potency entry is “inactive”.

Turning to `COc1ccc(OC)c(C(O)CNC(=O)CN)c1` (centres undefined), the Potency entry was “inactive”. Consider `CCCC(CCC)C(=O)O`, for which the Potency entry was “inactive”.

On to `CC(=O)Oc1ccccc1C(=O)Nc1ncc([N+](=O)[O-])s1`, for which the Potency entry was “inactive”. Regarding `Cc1nc(Nc2ncc(C(=O)Nc3c(C)cccc3Cl)s2)cc(N2CCN(CCO)CC2)n1`, the Potency entry is “inactive”. In the case of `CC[C@]1(O)C[C@H]2CN(CCc3c([nH]c4ccccc34)[C@@](C(=O)OC)(c3cc4c(cc3OC)N(C=O)[C@H]3[C@@](O)(C(=O)OC)[C@H](OC(C)=O)[C@]5(CC)C=CCN6CC[C@]43[C@@H]65)C2)C1`, the Potency entry was “inactive”. In the case of `Cc1nc2n(c(=O)c1CCN1CCC(c3noc4cc(F)ccc34)CC1)CCCC2`, the Potency result was “inactive”. On the same count and under the same terms, with `COc1cc2c(cc1OC)C(=O)C(CC1CCN(Cc3ccccc3)CC1)C2` (centres undefined) the entry was “inactive”; with `COC(=O)C1=C(C)NC(C)=C(C(=O)OCCN(C)Cc2ccccc2)C1c1cccc([N+](=O)[O-])c1` (centres undefined), “inactive”. With `COc1ccccc1Oc1c(NS(=O)(=O)c2ccc(C(C)(C)C)cc2)nc(-c2ncccn2)nc1OCCO`, the Potency entry is “inactive”. As to `CC1(C)NC(=O)N(c2ccc([N+](=O)[O-])c(C(F)(F)F)c2)C1=O`, the Potency entry was “inactive”.

In the case of `CCC[C@H](N[C@@H](C)C(=O)N1[C@H](C(=O)O)C[C@@H]2CCCC[C@@H]21)C(=O)OCC`, the Potency result was “inactive”. Consider `CC[C@H](C)C(=O)O[C@H]1C[C@@H](C)C=C2C=C[C@H](C)[C@H](CC[C@@H]3C[C@@H](O)CC(=O)O3)[C@H]21`, for which the Potency result was “inactive”.

Turning to `CC(=O)[C@]1(O)Cc2c(O)c3c(c(O)c2[C@@H](O[C@H]2C[C@H](N)[C@H](O)[C@H](C)O2)C1)C(=O)c1ccccc1C3=O`, the Potency entry was “inactive”.

`CC(CCc1ccccc1)NC(C)C(O)c1ccc(O)cc1` (centres undefined): the Potency result is “inactive”.

With `CC(=O)N(O)CCCCCNC(=O)CCC(=O)N(O)CCCCCNC(=O)CCC(=O)N(O)CCCCCN`, the Potency was 25.1 µM (active).

Take `O=c1c(O)c(-c2ccc(O)c(O)c2)oc2cc(O)cc(O)c12`: the Potency entry was “inactive”. As to `Nc1[nH]c(=O)ncc1F`, the Potency entry is “inactive”.

Regarding `CN1C(=O)CC(C)(c2ccccc2)C1=O` (centres undefined), the Potency entry was “inactive”.

Turning to `CN1CCN(C2=Nc3ccccc3Oc3ccc(Cl)cc32)CC1`, the Potency entry was “inactive”.
